Source: PubChem BioAssay
Calls of active or inactive are those of the source.

How the values were obtained:
[1] = optical density shifts of acrAB sulA E. coli – strain DRC41, OD650, 48 h, E. coli filamentation inducer project, primary screen (AID 1152); conditions: higher = more signal, called active from +8 up or from −8 down;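 further: E. coli MC1000 strain DRC41 lacking acrAB efflux pump and sulA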
[2] = probe aLefty1 binding on compound microarray – biochemical, small-molecule microarray, 635/667 nm fluorescence, primary screen (AID 1153); conditions: higher = more signal;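 further: score merges spot fluorescence with signal-to-noise ratio from the scanned slide images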
[3] = plasmodial surface anion channel blockers, osmotic lysis – cell-based, P. falciparum Indochina, OD700, 1 h, primary screen (AID 1154); conditions: P. falciparum Indochina infected RBC osmotic lysis, higher = more signal, called active from +8 up or from −8 down
[4] = plasmodial surface anion channel blockers, osmotic lysis – cell-based, P. falciparum Indochina, OD700, 2 h, primary screen (AID 1155);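 further: lysis reports solute entry through the parasite surface anion channel PSAC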; conditions: P. falciparum Indochina infected erythrocytes, higher = more signal, called active from +8 up or from −8 down
[5] = changes in parasitized red cell lysis, either direction – P. falciparum Indochina, OD700, 3 h, PSAC antagonist project, primary screen (AID 1156); conditions: P. falciparum-infected erythrocytes, osmotic lysis, higher = more signal, called active from +8 up or from −8 down
[6] = plasmodial surface anion channel blockers, osmotic lysis – cell-based, P. falciparum Indochina, OD700, 18 h, primary screen (AID 1157); conditions: P. falciparum Indochina infected erythrocytes, osmotic lysis OD700, 18 h; higher = more signal, called active from +8 up or from −8 down
[7] = S6 kinase pathway phospho-S6 level changes – cell-based, A549, cytoblot, luminescence, serum-stimulated, primary screen (AID 1158); conditions: 5 h, higher = more signal;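 further: serum-stimulated A549 lung adenocarcinoma cells; signal is phosphorylated S6 detected by cytoblot immunostaining with HRP secondary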
[8] = target: NADPH oxidase 2 (Homo sapiens) (UniProt P04839); experiment: compounds shifting NOX2 Amplex Red fluorescence – cell-based, HEK293-NOX2, PMA-stimulated, NOX inhibitor project, primary screen (AID 1159); conditions: 45 min, higher = more signal, called active from +8 up or from −8 down; further: test concentration not given here
NADPH oxidase 2 (Homo sapiens), sequence (P04839 whole entry, looked up): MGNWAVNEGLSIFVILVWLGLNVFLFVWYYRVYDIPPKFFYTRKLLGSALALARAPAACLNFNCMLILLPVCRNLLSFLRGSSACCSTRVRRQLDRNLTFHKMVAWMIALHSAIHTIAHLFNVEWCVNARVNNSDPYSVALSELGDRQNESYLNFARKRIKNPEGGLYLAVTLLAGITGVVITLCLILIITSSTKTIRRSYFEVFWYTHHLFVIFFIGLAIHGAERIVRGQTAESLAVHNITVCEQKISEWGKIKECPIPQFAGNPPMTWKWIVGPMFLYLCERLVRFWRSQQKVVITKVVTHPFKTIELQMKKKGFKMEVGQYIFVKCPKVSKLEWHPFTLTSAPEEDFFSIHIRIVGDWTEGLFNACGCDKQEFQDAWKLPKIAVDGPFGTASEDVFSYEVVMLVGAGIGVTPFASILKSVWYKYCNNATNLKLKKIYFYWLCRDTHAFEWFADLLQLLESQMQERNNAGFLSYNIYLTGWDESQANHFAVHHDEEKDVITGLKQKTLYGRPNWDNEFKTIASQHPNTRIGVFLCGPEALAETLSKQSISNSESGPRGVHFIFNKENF

[9] = target: NADPH oxidase 4 (Homo sapiens) (UniProt Q9NPH5); experiment: compounds shifting NOX4 Amplex Red fluorescence – cell-based, HEK293-NOX4, tetracycline-induced, NOX inhibitor project, primary screen (AID 1160); conditions: HEK293-NOX4, Amplex Red H2O2 fluorescence, 45 min; higher = more signal, called active from +8 up or from −8 down
NADPH oxidase 4 (Homo sapiens), sequence (Q9NPH5 whole entry, looked up): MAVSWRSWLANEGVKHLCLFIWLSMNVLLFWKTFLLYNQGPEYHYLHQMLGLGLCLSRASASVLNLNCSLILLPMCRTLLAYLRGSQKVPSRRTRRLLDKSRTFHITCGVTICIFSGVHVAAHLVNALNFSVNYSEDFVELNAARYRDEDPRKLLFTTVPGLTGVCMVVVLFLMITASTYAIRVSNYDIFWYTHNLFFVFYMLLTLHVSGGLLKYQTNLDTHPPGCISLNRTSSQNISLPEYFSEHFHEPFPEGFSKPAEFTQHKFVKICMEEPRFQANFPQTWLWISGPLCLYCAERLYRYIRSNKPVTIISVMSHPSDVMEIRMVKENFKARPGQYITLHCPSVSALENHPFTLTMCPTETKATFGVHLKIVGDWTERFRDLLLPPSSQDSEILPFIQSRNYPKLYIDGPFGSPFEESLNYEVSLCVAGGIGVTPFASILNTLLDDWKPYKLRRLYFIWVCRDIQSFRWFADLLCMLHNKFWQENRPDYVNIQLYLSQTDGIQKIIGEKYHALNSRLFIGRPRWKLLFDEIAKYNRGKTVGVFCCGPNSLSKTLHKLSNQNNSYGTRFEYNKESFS

[10] = target: NADPH oxidase 5 (Homo sapiens) (UniProt Q96PH1); experiment: compounds shifting NOX5 Amplex Red fluorescence – cell-based, HEK293-NOX5, NOX inhibitor project, primary screen (AID 1161); conditions: HEK293-NOX5, ionomycin, 45 min, higher = more signal
NADPH oxidase 5 (Homo sapiens), sequence (Q96PH1 whole entry, looked up): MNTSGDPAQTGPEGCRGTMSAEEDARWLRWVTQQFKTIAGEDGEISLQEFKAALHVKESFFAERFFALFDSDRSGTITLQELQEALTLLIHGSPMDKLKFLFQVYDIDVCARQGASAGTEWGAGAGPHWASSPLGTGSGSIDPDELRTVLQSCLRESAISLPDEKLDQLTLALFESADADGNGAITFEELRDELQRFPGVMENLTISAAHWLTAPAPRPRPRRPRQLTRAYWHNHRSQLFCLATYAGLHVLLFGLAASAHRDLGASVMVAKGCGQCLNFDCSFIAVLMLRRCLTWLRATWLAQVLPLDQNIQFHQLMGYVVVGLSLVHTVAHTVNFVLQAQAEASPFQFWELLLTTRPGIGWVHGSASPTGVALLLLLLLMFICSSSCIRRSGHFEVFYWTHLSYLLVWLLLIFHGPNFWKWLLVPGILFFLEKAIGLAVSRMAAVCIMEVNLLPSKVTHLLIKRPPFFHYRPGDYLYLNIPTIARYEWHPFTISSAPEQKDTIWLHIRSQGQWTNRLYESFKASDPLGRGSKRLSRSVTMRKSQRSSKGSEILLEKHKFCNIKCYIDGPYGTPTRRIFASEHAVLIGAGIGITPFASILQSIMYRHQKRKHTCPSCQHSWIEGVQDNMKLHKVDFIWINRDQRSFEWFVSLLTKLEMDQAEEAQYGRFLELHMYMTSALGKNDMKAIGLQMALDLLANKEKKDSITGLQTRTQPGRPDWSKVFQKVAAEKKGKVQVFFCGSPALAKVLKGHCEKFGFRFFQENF

[11] = compound effects on lung adenocarcinoma cell viability – A549, calcein-AM fluorescence, 48 h, basal, profiling panel (AID 1162); conditions: higher = more signal; further: test concentration not given here
[12] = compound effects on differentiated 3T3-L1 adipocyte viability – cell-based, 3T3-L1 adipocytes, calcein-AM fluorescence, 48 h, basal, profiling panel (AID 1163); conditions: 3T3-L1 adipocytes viability, higher = more signal; further: test concentration not given here
[13] = compound effects on hepatocellular carcinoma cell viability – HepG2, calcein-AM fluorescence, 48 h, basal, profiling panel (AID 1164); conditions: higher = more signal; further: test concentration not given here
[14] = compound effects on multiple myeloma cell viability – MM1S, calcein-AM fluorescence, 48 h, basal, profiling panel (AID 1165); conditions: higher = more signal; further: test concentration not given here
[15] = calcein-AM signal in unstimulated myeloma cells – cell-based, calcein-AM fluorescence, 48 h, PK04 Diversity Set, profiling panel (AID 1166); conditions: RPMI8226 myeloma viability, higher = more signal;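 further: cells grown under basal conditions without added stimulus; test concentration not given here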
[16] = JC-1 mitochondrial signal, unstimulated HepG2 cells – cell-based, JC-1 fluorescence, 24 h, 100 nL compound, profiling panel (AID 1167); conditions: HepG2 mitochondrial potential, higher = more signal; further: test concentration not given here
[17] = JC-1 mitochondrial signal, unstimulated adipocytes – cell-based, JC-1 fluorescence, 3T3-L1 adipocytes, 24 h, 100 nL compound, profiling panel (AID 1168); conditions: JC-1 mitochondrial fluorescence, higher = more signal, called active from +8 up or from −8 down; further: test concentration not given here
[18] = JC-1 mitochondrial signal, unstimulated myeloma cells – cell-based, JC-1 fluorescence, RPMI8226, 24 h, 100 nL compound, profiling panel (AID 1169); conditions: JC-1 mitochondrial potential fluorescence, higher = more signal; further: test concentration not given here
[19] = JC-1 mitochondrial signal, unstimulated MM1S myeloma – cell-based, JC-1 fluorescence, 24 h, 100 nL compound, profiling panel (AID 1170); conditions: MM1S mitochondrial potential, higher = more signal; further: test concentration not given here
[20] = resazurin metabolic signal in A549 cells – cell-based, resazurin fluorescence, 24 h, PK04 Diversity Set, profiling panel (AID 1171); conditions: A549 viability, higher = more signal, called active from +8 up or from −8 down; further: test concentration not given here

| SMILES | z-score [1] | composite z-score [2] | z-score [3] | z-score [4] | z-score [5] | z-score [6] | z-score [7] | z-score [8] | z-score [9] | z-score [10] | z-score [11] | z-score [12] | z-score [13] | z-score [14] | z-score [15] | z-score [16] | z-score [17] | z-score [18] | z-score [19] | z-score [20] |
| --- | --- | --- | --- | --- | --- | --- | --- | --- | --- | --- | --- | --- | --- | --- | --- | --- | --- | --- | --- | --- |
| C=CCC(OC(C)=O)[C@@H]1[C@@H](N(Cc2ccc(-c3cccc(C(F)(F)F)c3)o2)C(=O)c2cccc3ccccc23)c2cc(OCCCO)ccc2N1C(=O)c1ccc2ccccc2c1 (stereo not given in full) | -0.0766 (inactive) | 0.179 | 0.785 (inactive) | 0.434 (inactive) | 2.22 (inactive) | 0.286 (inactive) | 0.813 | -2.13 (inactive) | -1.74 (inactive) | -1.76 | 0.281 | 2.03 | 0.723 | -0.21 | -1.99 | 2.7 | -0.689 (inactive) | -0.556 | -0.102 | -0.453 (inactive) |
| C[N+](C)(C)CCCCCCNC(=O)[C@H]1C[C@H]2C(=O)NCC(=O)N2[C@H]1c1cccc(OCCO)c1 | -0.191 (inactive) | -0.259 | 2.76 (inactive) | 0.462 (inactive) | -1.36 (inactive) | 0.179 (inactive) | 0.142 | 0.752 (inactive) | 1.12 (inactive) | 1.24 | -0.292 | -0.207 | -0.528 | 0.112 | 0.579 | -1.52 | -0.529 (inactive) | 0.0573 | 0.127 | 0.749 (inactive) |
| CCOC(=O)C[C@H]1[C@H](OC(=O)c2cc3ccccc3oc2=O)[C@@H](NC(=O)C2CCCCC2)c2cc(OCCCO)ccc2N1C(=O)Cc1ccc(OC)cc1 | -0.926 (inactive) | 0.266 | 2.92 (inactive) | 0.275 (inactive) | 0.722 (inactive) | 0.328 (inactive) | 0.0301 | 1.57 (inactive) | 1.01 (inactive) | 1.63 | -0.266 | 0.535 | 0.391 | 0.254 | 0.0583 | 0.38 | -0.229 (inactive) | 0.0411 | 0.185 | -0.545 (inactive) |
| CCOC(=O)C1=CCC(c2cc3ccccc3[nH]2)N(S(=O)(=O)c2ccccc2[N+](=O)[O-])C1 (stereo not given) | -0.485 (inactive) | -0.391 | 4.73 (inactive) | 0.822 (inactive) | -0.217 (inactive) | 0.631 (inactive) | -0.146 | 0.269 (inactive) | -0.546 (inactive) | 0.731 | 0.0857 | -0.913 | 0.527 | 0.277 | -0.467 | 1.17 | -0.433 (inactive) | -0.366 | -1.61 | -0.869 (inactive) |
| O=C1C2C=CC(C(O)c3cccs3)N(Nc3ccccc3)C2C(=O)N1c1ccccc1 (stereo not given) | -0.597 (inactive) | 0.328 | 2.55 (inactive) | 0.52 (inactive) | 0.916 (inactive) | -0.423 (inactive) | 2.34 | -2.63 (inactive) | -3.57 (inactive) | -3.35 | -0.125 | 0.715 | -0.379 | 0.473 | 0.502 | -1.72 | 0.673 (inactive) | -0.18 | -0.542 | -0.919 (inactive) |
| O=C1NC(=O)C2C1C=CC(C(O)c1cccc(O)c1)N2Nc1ccc(Cl)cc1Cl (stereo not given) | -4.5 (inactive) | 0.139 | 4.82 (inactive) | 1.36 (inactive) | -0.608 (inactive) | 0.901 (inactive) | -1.22 | -0.897 (inactive) | -5.3 (inactive) | -3.11 | -1.09 | -0.648 | -1.13 | -3.03 | -1.52 | -2.54 | -0.299 (inactive) | -0.39 | 0.0224 | -0.728 (inactive) |
| C=CC[C@@]12N=C(c3ccc(OCCCO)cc3)O[C@@H]1c1ccccc1N(Cc1ccccc1)C2=O | 1.04 (inactive) | 1.47 | 31.3 (active) | 28.1 (active) | 3.1 (inactive) | 2.31 (inactive) | -0.0677 | -0.812 (inactive) | -0.091 (inactive) | -1.59 | -0.395 | 0.555 | -1.48 | -3.4 | -4.23 | 0.394 | 2.91 (inactive) | -1.25 | -0.934 | -1.1 (inactive) |
| CCCCCCCCCCC(O)C1C=CC2C(=O)N(C)C(=O)C2N1N1CCCCC1 (stereo not given) | -1.83 (inactive) | 0.532 | 9.71 (active) | 2.41 (inactive) | 2.12 (inactive) | 2.2 (inactive) | -1.58 | 1.18 (inactive) | -1.94 (inactive) | 2.16 | -1.25 | -1.6 | -1.17 | -3.29 | -3.54 | -0.235 | -1 (inactive) | -1 | -0.517 | -0.041 (inactive) |
| CN(C)CCCC[C@@H]1NC(=O)[C@H]2C[C@@H](C(=O)NCc3ccc(F)cc3)[C@@H](c3ccc(O)cc3)N2C1=O | 0.104 (inactive) | 0.364 | 1.2 (inactive) | -0.0251 (inactive) | -6.5 (inactive) | 0.153 (inactive) | -0.449 | 0.0836 (inactive) | 0.799 (inactive) | 0.195 | 0.334 | 0.0359 | -0.372 | -0.0511 | -0.23 | 1.28 | -0.365 (inactive) | -0.152 | 0.195 | 0.377 (inactive) |
| COCCOC(=O)N1C(=O)[C@@]2(c3cc(C#CC4(O)CCCCCC4)ccc31)[C@H](C(=O)NC[C@H](O)c1ccccc1)[C@H]1C(=O)O[C@H](c3ccccc3)[C@H](c3ccccc3)N1[C@@H]2c1ccc(O)cc1 | 0.664 (inactive) | 0.501 | 0.954 (inactive) | 1.01 (inactive) | 0.0635 (inactive) | 1.05 (inactive) | 0.632 | 1.39 (inactive) | 1.02 (inactive) | 1.61 | 0.188 | -0.111 | 0.814 | -1.75 | -2.8 | -1.19 | -0.11 (inactive) | -0.643 | -0.113 | 1.63 (inactive) |
| COCCOC(=O)N1C(=O)[C@@]2(c3cc(C#CC4(O)CCCCCC4)ccc31)[C@H](C(=O)N1CCc3cc(OC)c(OC)cc3C1)[C@H]1C(=O)O[C@H](c3ccccc3)[C@H](c3ccccc3)N1[C@@H]2c1ccc(O)cc1 | 1.27 (inactive) | 0.176 | 1.31 (inactive) | 0.735 (inactive) | 1.89 (inactive) | 0.712 (inactive) | 0.278 | 2.19 (inactive) | 0.296 (inactive) | 0.725 | -0.635 | 1.29 | 0.582 | -1.06 | -0.964 | -0.145 | -0.093 (inactive) | -1.06 | 0.318 | -0.311 (inactive) |
| CCCCN1CC=CC23O[C@@H]4C=CCOC(=O)[C@@H]4[C@H]2C(=O)N(CCO)[C@@H]3C1=O (stereo not given in full) | -0.492 (inactive) | 0.175 | -0.366 (inactive) | 0.574 (inactive) | 0.349 (inactive) | 0.381 (inactive) | -0.415 | 1.51 (inactive) | 1.08 (inactive) | 0.669 | 0.0738 | -0.426 | 0.442 | -1.05 | 0.342 | -0.454 | 0.302 (inactive) | 0.837 | -0.209 | -0.437 (inactive) |
| CC[C@H](C)C(=O)O[C@H]1CC[C@]2(C)C3=C(CCC2C1(C)C)[C@]1(C)CC[C@H]([C@H](C)CCCC(C)C)[C@@]1(C)CC3 (stereo not given in full) | 2.16 (inactive) | -0.142 | -0.223 (inactive) | -0.121 (inactive) | -0.589 (inactive) | -0.136 (inactive) | 0.231 | -0.371 (inactive) | -0.0141 (inactive) | -0.162 | 1.18 | 0.265 | 0.469 | 0.223 | -1.06 | 2.01 | -0.959 (inactive) | -0.509 | 0.628 | 0.809 (inactive) |
| COc1ccc(NN2C(C(O)c3cc(C(F)(F)F)cc(C(F)(F)F)c3)C=CC3C(=O)N(C4CCCCC4)C(=O)C32)cc1 (stereo not given) | -0.523 (inactive) | 1.41 | 1.62 (inactive) | 0.507 (inactive) | 0.545 (inactive) | 0.632 (inactive) | -0.35 | -0.934 (inactive) | -1.64 (inactive) | -1.35 | -0.557 | -0.826 | 0.837 | -0.167 | -1.31 | -1.68 | 0.0313 (inactive) | 0.139 | -1.14 | -0.35 (inactive) |
